Source: PubChem BioAssay (NCI)
Compounds without any hit were thinned out: in the full panel of roughly 83,000, 20% have a hit.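 How to read the values: 0–100, growth inhibition (40 = 60% inhibited); 0, no net growth; -100 to 0, cell death (-40 = 40% of starting cells died; -100 = all dead).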 The source made the active and inactive calls. Rule for the calls: active = growth percent below 10; inactive = the rest.

The molecules below were run on OVCAR-4 ovarian (assay: NCI-60 one-dose screen, 48 h (100 = growth as untreated, 0 = no growth, -100 = all killed)). Conditions: 10 µM unless noted.

Compound	growth
CC(=O)N[C@@H](CNC(=O)c1cc(NC(=O)c2cc(NC(=O)c3cc(NC(=O)c4nccn4C)cn3C)cn2C)cn1C)CC(=O)Nc1cn(C)c(C(=O)Nc2cc(C(=O)Nc3cc(C(=O)Nc4cc(C(=O)NCCCN(C)CCCNC(=O)c5cccc(C(=O)O)c5)n(C)c4)n(C)c3)n(C)c2)n1	64% (inactive)
CCOC(=O)c1cnc2c(OC)ccc(OC)c2c1Cl	113% (inactive)
NS(=O)(=O)c1ccc(Nc2nc(O)c(/C=C3\C=Nc4ccccc43)s2)cc1	125% (inactive)
CNC(=O)NN	110% (inactive)
Cc1cc(O[C@@H]2O[C@@H](C)[C@H](O)[C@@H](O)[C@H]2O)c2c3c(c(O[C@@H]4O[C@@H](C)[C@H](O)[C@@H](O)[C@H]4O)cc2c1)C(=O)c1c(O)cccc1C3=O	81.8% (inactive)
Cc1cccc(Cc2cnc(NC(=O)CCc3ccc(C)o3)s2)c1	53.3% (inactive)
C=CC(=O)NC(=O)Nc1ccccc1Cl	103% (inactive)
COc1cccc(-c2nc3sccn3c2-c2ccnc(NCCNC(=O)c3ccccc3)n2)c1	109% (inactive)
COc1ccc(-c2nn(-c3ccc(NC(=O)Nc4ccc(Cl)c(C(F)(F)F)c4)cc3)cc2-c2ccncc2)cc1Cl	45.1% (inactive)
CC(C)CNCC(O)COc1ccc(C(C)(C)c2ccc(OCC(O)CNCC(C)C)cc2)cc1 (stereo unspecified)	81% (inactive)
Cc1ccc2[nH]c3nc4cccnc4c(C)c3c2c1	87.1% (inactive)
O=C(Nc1ccc(-n2ccc3c(NC(=O)c4ccccc4)nccc32)cc1)c1ccc(Cl)c(C(F)(F)F)c1	88.5% (inactive)
COc1ccc(-c2nn(-c3ccc(NC(=O)Nc4ccc(Cl)c(Cl)c4)cc3)cc2-c2ccncc2)cc1Cl	49.4% (inactive)
Nc1nccc2c1ccn2-c1cccc(NC(=O)c2ccc(N3CCOCC3)c(C(F)(F)F)c2)c1	78.5% (inactive)
COc1ccc(/C=C/C(=O)/C=C(/C=C/c2ccc(OC)c(OC)c2OC)OB(F)F)c(OC)c1OC	47.4% (inactive)
Cc1cc[n+](CCCC[n+]2ccc(C)cc2)cc1	114% (inactive)
COC1=C(OC)C(=O)C=CC1=O	102% (inactive)
Cc1ccccc1C[P+](c1ccccc1)(c1ccccc1)c1ccccc1	3.27% (active)
CC/C(=C(\CC)c1ccc(OCCN(CC)CC)cc1)c1ccc(OCCN(CC)CC)cc1	38.1% (inactive)
COc1cccc(-c2nc3sccn3c2-c2ccnc(NCCNC(=O)Nc3cccc(C(F)(F)F)c3)n2)c1	91.1% (inactive)
COc1ccc(-c2cnc(-c3ccc(F)cc3)[nH]2)cc1	98.3% (inactive)
O=C(Nc1ccc(-n2cc(-c3ccncc3)c(-c3ccc(O)c(Cl)c3)n2)cc1)c1ccc(Cl)c(C(F)(F)F)c1	62.6% (inactive)
O=C(Nc1ccc(-n2ccc3c(NC(=O)c4ccccc4)ncnc32)cc1)c1ccc(Cl)c(C(F)(F)F)c1	17.1% (inactive)
C=CC(=O)Nc1cccc(Nc2nc(Nc3ccc(OCCOC(F)F)cc3)ncc2F)c1	40.6% (inactive)
O=[N+]([O-])c1cccc(C(c2ccccc2)c2ccccc2)c1	98.2% (inactive)
O=C(NCCNc1nccc(-c2c(-c3cccc(O)c3)nc3sccn23)n1)Nc1cccc(C(F)(F)F)c1	110% (inactive)
O=C(Nc1cccc(-n2ccc3c(NC(=O)c4ccccc4)nccc32)c1)c1cc(N2CCOCC2)cc(C(F)(F)F)c1	83.1% (inactive)
O=C(Nc1ccc(-n2cc(-c3ccncc3)c(-c3ccc(O)c(Cl)c3)n2)cc1)c1cc(C(F)(F)F)cc(C(F)(F)F)c1	85.9% (inactive)

Each molecule was assayed on SK-OV-3 ovarian in the same assay as above. Conditions: 10 µM unless noted.

Compound	growth
O=C(Cn1c2ccccc2c2ccncc21)N/N=C/c1c[nH]c2ccccc12	107% (inactive)
Cc1ccc(-c2nc3c(N=Nc4ccc(S(N)(=O)=O)cc4)c(N)nn3c(N)c2C#N)cc1	63.8% (inactive)
O=C(Nc1ccccc1Cl)c1c[nH]c(=O)c(-c2ccc(N3CCCOC4(CC4)C3)cc2)c1	74.6% (inactive)
OC(COc1ccccc1Cl)CN1CCN(c2ccc(Cl)cc2)CC1 (stereo unspecified)	114% (inactive)
Nc1nccc2c1ccn2-c1ccc(NC(=O)Nc2cccc(C(F)(F)F)c2)cc1	104% (inactive)
O=C(Nc1ccc(-n2ccc3c(NC(=O)c4ccccc4)nccc32)cc1)Nc1cccc(C(F)(F)F)c1	92.2% (inactive)
O=C1C(Cl)=C(Nc2ccccc2)C(=O)C(Cl)=C1Nc1ccccc1	108% (inactive)
CC(=O)Nc1ccc([I+]c2ccc([N+](=O)[O-])cc2)cc1	94.4% (inactive)
CCN1CCN(Cc2ccc(NC(=O)Nc3cccc(-n4ccc5c(NC(=O)c6ccccc6)nccc54)c3)cc2C(F)(F)F)CC1	78.3% (inactive)
O=C(Nc1cccc(-n2ccc3c(NC(=O)c4ccccc4)nccc32)c1)c1cccc(C(F)(F)F)c1	12.1% (inactive)
CC(=O)N[C@@H](CNC(=O)c1cc(NC(=O)c2cc(NC(=O)c3cc(NC(=O)c4nccn4C)cn3C)cn2C)cn1C)CC(=O)Nc1cn(C)c(C(=O)Nc2cc(C(=O)Nc3cc(C(=O)Nc4cc(C(=O)NCCCN(C)CCCNC(=O)c5cccc(C(=O)O)c5)n(C)c4)n(C)c3)n(C)c2)n1	115% (inactive)
CCOC(=O)c1cnc2c(OC)ccc(OC)c2c1Cl	100% (inactive)
NS(=O)(=O)c1ccc(Nc2nc(O)c(/C=C3\C=Nc4ccccc43)s2)cc1	102% (inactive)
CNC(=O)NN	95.9% (inactive)
Cc1cc(O[C@@H]2O[C@@H](C)[C@H](O)[C@@H](O)[C@H]2O)c2c3c(c(O[C@@H]4O[C@@H](C)[C@H](O)[C@@H](O)[C@H]4O)cc2c1)C(=O)c1c(O)cccc1C3=O	83.6% (inactive)
Cc1cccc(Cc2cnc(NC(=O)CCc3ccc(C)o3)s2)c1	24.5% (inactive)
C=CC(=O)NC(=O)Nc1ccccc1Cl	87.3% (inactive)
COc1cccc(-c2nc3sccn3c2-c2ccnc(NCCNC(=O)c3ccccc3)n2)c1	88.5% (inactive)
COc1ccc(-c2nn(-c3ccc(NC(=O)Nc4ccc(Cl)c(C(F)(F)F)c4)cc3)cc2-c2ccncc2)cc1Cl	23.9% (inactive)

Compound	growth
CC(C)CNCC(O)COc1ccc(C(C)(C)c2ccc(OCC(O)CNCC(C)C)cc2)cc1 (stereo unspecified)	86.9% (inactive)
Cc1ccc2[nH]c3nc4cccnc4c(C)c3c2c1	88% (inactive)
O=C(Nc1ccc(-n2ccc3c(NC(=O)c4ccccc4)nccc32)cc1)c1ccc(Cl)c(C(F)(F)F)c1	53.9% (inactive)
COc1ccc(-c2nn(-c3ccc(NC(=O)Nc4ccc(Cl)c(Cl)c4)cc3)cc2-c2ccncc2)cc1Cl	34.6% (inactive)
Nc1nccc2c1ccn2-c1cccc(NC(=O)c2ccc(N3CCOCC3)c(C(F)(F)F)c2)c1	16.6% (inactive)
COc1ccc(/C=C/C(=O)/C=C(/C=C/c2ccc(OC)c(OC)c2OC)OB(F)F)c(OC)c1OC	76.8% (inactive)
Cc1cc[n+](CCCC[n+]2ccc(C)cc2)cc1	116% (inactive)
COC1=C(OC)C(=O)C=CC1=O	114% (inactive)
Cc1ccccc1C[P+](c1ccccc1)(c1ccccc1)c1ccccc1	42.6% (inactive)
CC/C(=C(\CC)c1ccc(OCCN(CC)CC)cc1)c1ccc(OCCN(CC)CC)cc1	64.2% (inactive)
COc1cccc(-c2nc3sccn3c2-c2ccnc(NCCNC(=O)Nc3cccc(C(F)(F)F)c3)n2)c1	78.6% (inactive)
COc1ccc(-c2cnc(-c3ccc(F)cc3)[nH]2)cc1	121% (inactive)
O=C(Nc1ccc(-n2cc(-c3ccncc3)c(-c3ccc(O)c(Cl)c3)n2)cc1)c1ccc(Cl)c(C(F)(F)F)c1	56% (inactive)
O=C(Nc1ccc(-n2ccc3c(NC(=O)c4ccccc4)ncnc32)cc1)c1ccc(Cl)c(C(F)(F)F)c1	65.6% (inactive)
C=CC(=O)Nc1cccc(Nc2nc(Nc3ccc(OCCOC(F)F)cc3)ncc2F)c1	-25% (active)
O=[N+]([O-])c1cccc(C(c2ccccc2)c2ccccc2)c1	95.6% (inactive)
O=C(NCCNc1nccc(-c2c(-c3cccc(O)c3)nc3sccn23)n1)Nc1cccc(C(F)(F)F)c1	85% (inactive)
O=C(Nc1cccc(-n2ccc3c(NC(=O)c4ccccc4)nccc32)c1)c1cc(N2CCOCC2)cc(C(F)(F)F)c1	5% (active)
O=C(Nc1ccc(-n2cc(-c3ccncc3)c(-c3ccc(O)c(Cl)c3)n2)cc1)c1cc(C(F)(F)F)cc(C(F)(F)F)c1	84% (inactive)
